Legend:
Assay in all cases: DAPPL (digital affinity profiling via proximity ligation, sequencing); 10 mM Tris-HCl pH 7.5, 50 mM NaCl, 1 mM DTT, 4% glycerol, room temperature, 30 min; GST-TFs on glutathione beads, 16-mer random dsDNA library, 0.1% formaldehyde crosslink after washing; high values mean tight binding
FLI1 = biological target: T1, FLI1 (Homo sapiens, UniProt Q01543 1-452); conditions: protein: recombinant; tags: N-terminal GST; dsDNA, one strand shown
T1 sequence: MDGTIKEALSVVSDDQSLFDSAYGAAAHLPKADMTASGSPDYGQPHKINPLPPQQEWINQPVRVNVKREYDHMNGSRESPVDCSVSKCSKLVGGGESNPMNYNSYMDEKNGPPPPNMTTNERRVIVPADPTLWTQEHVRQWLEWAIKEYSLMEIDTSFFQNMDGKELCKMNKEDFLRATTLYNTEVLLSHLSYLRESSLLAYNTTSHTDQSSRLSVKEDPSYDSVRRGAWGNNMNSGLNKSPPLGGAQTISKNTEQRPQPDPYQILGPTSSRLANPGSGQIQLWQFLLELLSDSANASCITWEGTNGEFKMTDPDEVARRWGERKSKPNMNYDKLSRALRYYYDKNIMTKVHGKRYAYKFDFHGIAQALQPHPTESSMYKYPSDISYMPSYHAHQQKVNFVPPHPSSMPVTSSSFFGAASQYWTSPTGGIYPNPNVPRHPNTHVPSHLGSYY
Outline: (§1)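 GST fusions of human transcription factors were expressed in yeast and captured with glutathione beads. Once given DNA barcodes and pooled alongside a tag-only sample, they were incubated for 30 min at room temperature with 200 nmole of a random double-stranded 16-mer DNA library in Tris/NaCl/DTT/glycerol buffer, then washed, crosslinked (0.1% formaldehyde), proximity-ligated, PCR-amplified and sequenced on an Illumina NextSeq500. The binding signal of each hexamer is its read frequency for a factor divided by its frequency for the tag-only sample.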

ELK1 = biological target: T2, ELK1 (Homo sapiens, UniProt P19419 1-428); conditions: protein: recombinant; tags: N-terminal GST; dsDNA, one strand shown
T2 sequence: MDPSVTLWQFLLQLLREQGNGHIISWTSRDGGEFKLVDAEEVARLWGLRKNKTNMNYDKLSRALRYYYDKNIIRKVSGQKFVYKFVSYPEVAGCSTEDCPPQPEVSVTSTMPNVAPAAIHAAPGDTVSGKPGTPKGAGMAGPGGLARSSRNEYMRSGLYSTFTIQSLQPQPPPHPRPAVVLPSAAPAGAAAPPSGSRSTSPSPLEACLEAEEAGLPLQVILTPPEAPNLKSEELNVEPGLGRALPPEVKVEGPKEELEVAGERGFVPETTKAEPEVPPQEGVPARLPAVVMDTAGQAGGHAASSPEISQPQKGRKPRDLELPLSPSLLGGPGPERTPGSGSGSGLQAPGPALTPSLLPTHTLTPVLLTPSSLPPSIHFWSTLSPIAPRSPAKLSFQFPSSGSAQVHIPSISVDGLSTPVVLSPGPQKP
Outline: as §1

GABPA = biological target: T3, GABPA (Homo sapiens, UniProt Q06546 1-454); conditions: protein: recombinant; tags: N-terminal GST; dsDNA, one strand shown
T3 sequence: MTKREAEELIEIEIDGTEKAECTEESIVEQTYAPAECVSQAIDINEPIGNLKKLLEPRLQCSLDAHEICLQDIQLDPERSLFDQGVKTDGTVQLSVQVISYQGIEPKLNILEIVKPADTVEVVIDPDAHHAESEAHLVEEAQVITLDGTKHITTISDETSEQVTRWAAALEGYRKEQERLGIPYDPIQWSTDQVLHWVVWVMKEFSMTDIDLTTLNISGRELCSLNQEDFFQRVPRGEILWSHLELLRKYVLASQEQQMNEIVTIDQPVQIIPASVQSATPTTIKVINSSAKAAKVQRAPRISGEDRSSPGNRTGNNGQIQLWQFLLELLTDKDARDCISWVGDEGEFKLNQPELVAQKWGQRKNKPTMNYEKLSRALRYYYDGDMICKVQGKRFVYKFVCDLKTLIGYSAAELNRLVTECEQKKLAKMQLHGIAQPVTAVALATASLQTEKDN
Outline: as §1

ERG = biological target: T4, ERG (Homo sapiens, UniProt P11308 1-479); conditions: protein: recombinant; tags: N-terminal GST; dsDNA, one strand shown
T4 sequence: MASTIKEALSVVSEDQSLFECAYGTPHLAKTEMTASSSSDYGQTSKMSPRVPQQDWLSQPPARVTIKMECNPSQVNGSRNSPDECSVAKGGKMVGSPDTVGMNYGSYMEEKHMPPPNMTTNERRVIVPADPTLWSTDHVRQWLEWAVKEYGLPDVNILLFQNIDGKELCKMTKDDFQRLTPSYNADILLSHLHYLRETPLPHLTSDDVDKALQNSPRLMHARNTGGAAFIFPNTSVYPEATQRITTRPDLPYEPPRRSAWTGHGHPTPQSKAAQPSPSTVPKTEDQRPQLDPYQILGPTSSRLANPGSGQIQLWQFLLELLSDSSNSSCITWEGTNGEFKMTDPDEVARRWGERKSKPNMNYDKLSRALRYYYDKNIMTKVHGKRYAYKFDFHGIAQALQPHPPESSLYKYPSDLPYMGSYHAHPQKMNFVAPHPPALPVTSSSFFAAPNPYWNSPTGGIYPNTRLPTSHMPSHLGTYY
Outline: as §1

ELF1 = ELF1 (Homo sapiens, UniProt P32519 1-619); conditions: protein: recombinant; tags: N-terminal GST; dsDNA, one strand shown
Chain of ELF1 (P32519 whole entry): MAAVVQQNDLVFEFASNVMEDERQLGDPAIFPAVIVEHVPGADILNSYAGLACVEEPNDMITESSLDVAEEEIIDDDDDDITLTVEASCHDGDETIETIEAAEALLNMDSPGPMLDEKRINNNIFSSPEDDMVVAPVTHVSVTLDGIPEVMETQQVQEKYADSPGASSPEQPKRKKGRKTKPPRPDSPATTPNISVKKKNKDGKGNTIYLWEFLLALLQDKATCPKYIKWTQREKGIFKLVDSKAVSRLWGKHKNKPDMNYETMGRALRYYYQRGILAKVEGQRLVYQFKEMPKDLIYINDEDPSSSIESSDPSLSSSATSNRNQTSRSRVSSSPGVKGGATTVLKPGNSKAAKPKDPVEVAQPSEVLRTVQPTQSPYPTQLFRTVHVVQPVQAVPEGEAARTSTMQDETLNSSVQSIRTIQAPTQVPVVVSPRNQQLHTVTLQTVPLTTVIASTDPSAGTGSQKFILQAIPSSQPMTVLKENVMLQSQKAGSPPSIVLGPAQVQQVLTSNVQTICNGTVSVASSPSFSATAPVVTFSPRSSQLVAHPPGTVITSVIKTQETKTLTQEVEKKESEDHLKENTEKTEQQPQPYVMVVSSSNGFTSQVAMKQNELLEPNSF
Outline: as §1

EHF = biological target: T5, EHF (Homo sapiens, UniProt Q9NZC4 1-300); conditions: protein: recombinant; tags: N-terminal GST; dsDNA, one strand shown
T5 sequence: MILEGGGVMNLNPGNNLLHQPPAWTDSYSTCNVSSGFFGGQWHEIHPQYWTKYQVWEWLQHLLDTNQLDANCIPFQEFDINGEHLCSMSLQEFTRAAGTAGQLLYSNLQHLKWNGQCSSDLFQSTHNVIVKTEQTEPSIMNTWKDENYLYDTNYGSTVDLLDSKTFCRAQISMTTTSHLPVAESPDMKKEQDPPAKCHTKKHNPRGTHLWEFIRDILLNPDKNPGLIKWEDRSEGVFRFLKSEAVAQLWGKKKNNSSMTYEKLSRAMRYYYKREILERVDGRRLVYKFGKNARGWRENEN
Outline: as §1

SPI1 = SPI1 (Homo sapiens, UniProt P17947 1-270); conditions: protein: recombinant; tags: N-terminal GST; dsDNA, one strand shown
Outline: as §1

SPIB = SPIB (Homo sapiens, UniProt Q01892 1-262); conditions: protein: recombinant; tags: N-terminal GST; dsDNA, one strand shown
Chain of SPIB (Q01892 whole entry): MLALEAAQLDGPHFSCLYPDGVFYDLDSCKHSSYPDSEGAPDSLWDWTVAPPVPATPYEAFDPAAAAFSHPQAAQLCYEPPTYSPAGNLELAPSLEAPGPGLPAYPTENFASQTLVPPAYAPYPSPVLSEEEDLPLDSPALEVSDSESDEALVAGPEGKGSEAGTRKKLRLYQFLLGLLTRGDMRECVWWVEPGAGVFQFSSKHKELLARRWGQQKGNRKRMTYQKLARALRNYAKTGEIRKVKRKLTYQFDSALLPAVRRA
Outline: as §1

ELK3 = biological target: T6, ELK3 (Homo sapiens, UniProt P41970 1-407); conditions: protein: recombinant; tags: N-terminal GST; dsDNA, one strand shown
T6 sequence: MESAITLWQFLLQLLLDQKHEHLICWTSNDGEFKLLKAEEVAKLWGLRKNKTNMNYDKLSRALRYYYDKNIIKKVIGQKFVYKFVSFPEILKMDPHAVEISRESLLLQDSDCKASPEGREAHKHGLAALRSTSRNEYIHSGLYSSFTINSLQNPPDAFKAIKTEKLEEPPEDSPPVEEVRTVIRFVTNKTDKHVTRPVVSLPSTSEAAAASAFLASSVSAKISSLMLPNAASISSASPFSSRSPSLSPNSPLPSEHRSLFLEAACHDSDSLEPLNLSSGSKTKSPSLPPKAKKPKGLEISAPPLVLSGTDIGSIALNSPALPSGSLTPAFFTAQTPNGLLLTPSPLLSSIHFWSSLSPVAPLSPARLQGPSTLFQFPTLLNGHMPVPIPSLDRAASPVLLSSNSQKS
Outline: as §1

FEV = biological target: T7, FEV (Homo sapiens, UniProt Q99581 1-238); conditions: protein: recombinant; tags: N-terminal GST; dsDNA, one strand shown
T7 sequence: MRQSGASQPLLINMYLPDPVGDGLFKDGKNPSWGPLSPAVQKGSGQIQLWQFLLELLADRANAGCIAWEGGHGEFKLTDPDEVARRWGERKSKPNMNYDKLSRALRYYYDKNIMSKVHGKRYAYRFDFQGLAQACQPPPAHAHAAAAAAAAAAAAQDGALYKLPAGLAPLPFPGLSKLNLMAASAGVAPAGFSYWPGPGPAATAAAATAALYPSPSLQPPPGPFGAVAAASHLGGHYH
Outline: as §1

ETV5 = ETV5 (Homo sapiens, UniProt P41161 1-510); conditions: protein: recombinant; tags: N-terminal GST; dsDNA, one strand shown
Chain of ETV5 (P41161 whole entry): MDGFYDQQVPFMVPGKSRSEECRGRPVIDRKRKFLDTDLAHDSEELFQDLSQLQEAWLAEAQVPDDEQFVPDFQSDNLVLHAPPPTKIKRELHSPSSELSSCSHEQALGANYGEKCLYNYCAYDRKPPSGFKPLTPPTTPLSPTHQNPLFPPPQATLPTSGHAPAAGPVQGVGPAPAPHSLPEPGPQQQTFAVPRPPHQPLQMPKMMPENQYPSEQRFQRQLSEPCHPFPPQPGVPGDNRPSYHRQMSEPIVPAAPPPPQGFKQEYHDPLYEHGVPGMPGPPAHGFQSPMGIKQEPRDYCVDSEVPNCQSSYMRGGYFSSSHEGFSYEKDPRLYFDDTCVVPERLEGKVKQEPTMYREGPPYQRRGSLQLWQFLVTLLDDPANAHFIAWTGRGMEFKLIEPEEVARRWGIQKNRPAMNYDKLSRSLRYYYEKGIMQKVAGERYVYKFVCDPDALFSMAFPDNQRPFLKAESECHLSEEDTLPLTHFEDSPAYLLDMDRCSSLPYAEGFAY
Outline: as §1

HSF1 = HSF1 (Homo sapiens, UniProt Q00613 1-529); conditions: protein: recombinant; tags: N-terminal GST; chain copies: 3; dsDNA, one strand shown
Chain of HSF1 (Q00613 whole entry): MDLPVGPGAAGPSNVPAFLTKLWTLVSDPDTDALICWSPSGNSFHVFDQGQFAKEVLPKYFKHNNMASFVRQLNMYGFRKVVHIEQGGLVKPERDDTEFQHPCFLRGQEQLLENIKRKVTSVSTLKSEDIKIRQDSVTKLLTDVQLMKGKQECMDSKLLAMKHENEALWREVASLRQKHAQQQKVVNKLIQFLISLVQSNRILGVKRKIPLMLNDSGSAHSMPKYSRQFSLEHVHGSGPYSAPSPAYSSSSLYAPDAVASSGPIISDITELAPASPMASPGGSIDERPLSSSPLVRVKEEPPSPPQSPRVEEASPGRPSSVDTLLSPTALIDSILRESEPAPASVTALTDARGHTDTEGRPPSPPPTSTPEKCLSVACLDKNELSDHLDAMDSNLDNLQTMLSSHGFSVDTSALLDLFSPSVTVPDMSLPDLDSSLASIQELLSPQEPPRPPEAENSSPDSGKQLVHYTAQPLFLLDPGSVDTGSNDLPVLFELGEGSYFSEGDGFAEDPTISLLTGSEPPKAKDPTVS
Outline: as §1

SPIC = biological target: T8, SPIC (Homo sapiens, UniProt Q8N5J4 1-248); conditions: protein: recombinant; tags: N-terminal GST; dsDNA, one strand shown
T8 sequence: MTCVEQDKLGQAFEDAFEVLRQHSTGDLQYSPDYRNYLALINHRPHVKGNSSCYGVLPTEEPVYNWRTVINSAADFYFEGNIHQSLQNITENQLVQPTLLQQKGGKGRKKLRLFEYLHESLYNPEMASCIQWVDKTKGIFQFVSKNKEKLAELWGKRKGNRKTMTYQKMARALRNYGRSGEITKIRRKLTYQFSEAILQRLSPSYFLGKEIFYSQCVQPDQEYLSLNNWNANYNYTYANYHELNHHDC
Outline: as §1

ELF4 = ELF4 (Homo sapiens, UniProt Q99607 1-663); conditions: protein: recombinant; tags: N-terminal GST; dsDNA, one strand shown
Chain of ELF4 (Q99607 whole entry): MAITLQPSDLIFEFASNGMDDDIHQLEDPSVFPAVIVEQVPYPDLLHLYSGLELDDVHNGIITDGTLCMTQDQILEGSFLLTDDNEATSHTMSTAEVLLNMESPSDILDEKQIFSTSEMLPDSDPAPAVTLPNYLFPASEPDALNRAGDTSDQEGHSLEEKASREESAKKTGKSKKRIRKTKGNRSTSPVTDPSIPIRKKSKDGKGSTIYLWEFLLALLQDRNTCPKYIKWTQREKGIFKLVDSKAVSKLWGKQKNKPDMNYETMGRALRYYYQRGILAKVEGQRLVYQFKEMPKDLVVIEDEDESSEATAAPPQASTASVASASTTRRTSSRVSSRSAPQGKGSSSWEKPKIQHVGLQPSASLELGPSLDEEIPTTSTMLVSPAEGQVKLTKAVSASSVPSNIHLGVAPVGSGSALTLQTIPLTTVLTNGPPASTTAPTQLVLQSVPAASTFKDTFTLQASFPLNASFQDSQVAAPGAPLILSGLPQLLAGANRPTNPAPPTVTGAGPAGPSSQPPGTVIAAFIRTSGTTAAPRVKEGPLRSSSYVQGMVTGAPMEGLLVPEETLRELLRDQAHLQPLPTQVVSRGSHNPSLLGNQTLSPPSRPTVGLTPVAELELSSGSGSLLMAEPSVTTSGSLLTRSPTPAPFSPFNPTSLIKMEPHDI
Outline: as §1

ELK4 = biological target: T9, ELK4 (Homo sapiens, UniProt P28324-2 1-405); conditions: protein: recombinant; tags: N-terminal GST; dsDNA, one strand shown
T9 sequence: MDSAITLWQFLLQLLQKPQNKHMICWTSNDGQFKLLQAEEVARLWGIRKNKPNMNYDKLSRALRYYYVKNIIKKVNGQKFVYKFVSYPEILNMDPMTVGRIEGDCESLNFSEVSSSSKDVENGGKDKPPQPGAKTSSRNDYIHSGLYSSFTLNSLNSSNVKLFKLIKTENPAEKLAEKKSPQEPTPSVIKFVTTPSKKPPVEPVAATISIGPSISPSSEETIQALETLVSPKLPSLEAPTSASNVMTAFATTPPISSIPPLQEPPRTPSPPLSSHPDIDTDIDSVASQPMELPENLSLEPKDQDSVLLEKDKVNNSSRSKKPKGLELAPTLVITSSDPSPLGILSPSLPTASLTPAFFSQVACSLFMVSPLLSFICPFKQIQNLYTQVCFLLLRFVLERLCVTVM
Outline: as §1

ETV2 = biological target: T10, ETV2 (Homo sapiens, UniProt O00321 1-342); conditions: protein: recombinant; tags: N-terminal GST; dsDNA, one strand shown
T10 sequence: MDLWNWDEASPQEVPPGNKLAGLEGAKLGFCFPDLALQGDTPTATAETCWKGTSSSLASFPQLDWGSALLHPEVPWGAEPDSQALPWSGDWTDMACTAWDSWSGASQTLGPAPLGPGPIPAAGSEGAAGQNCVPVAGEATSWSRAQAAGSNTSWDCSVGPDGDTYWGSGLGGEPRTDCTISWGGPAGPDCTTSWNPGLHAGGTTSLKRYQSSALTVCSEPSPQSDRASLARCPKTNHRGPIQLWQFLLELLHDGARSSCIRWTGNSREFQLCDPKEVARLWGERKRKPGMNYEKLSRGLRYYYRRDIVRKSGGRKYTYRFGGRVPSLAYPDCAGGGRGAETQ
Outline: as §1

ELF3 = biological target: T11, ELF3 (Homo sapiens, UniProt P78545 1-371); conditions: protein: recombinant; tags: N-terminal GST; dsDNA, one strand shown
T11 sequence: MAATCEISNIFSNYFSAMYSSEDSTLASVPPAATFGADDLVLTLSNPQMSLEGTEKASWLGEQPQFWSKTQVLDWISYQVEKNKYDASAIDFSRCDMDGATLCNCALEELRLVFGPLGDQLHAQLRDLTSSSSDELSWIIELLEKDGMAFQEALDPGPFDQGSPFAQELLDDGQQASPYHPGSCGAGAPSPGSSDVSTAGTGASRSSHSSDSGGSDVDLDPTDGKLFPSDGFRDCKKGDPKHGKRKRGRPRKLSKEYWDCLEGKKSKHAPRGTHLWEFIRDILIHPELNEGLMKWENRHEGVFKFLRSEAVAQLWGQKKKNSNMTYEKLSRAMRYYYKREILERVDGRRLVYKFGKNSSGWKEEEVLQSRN
Outline: as §1

CRX = CRX (Homo sapiens, UniProt O43186 1-299); conditions: protein: recombinant; tags: N-terminal GST; dsDNA, one strand shown
Chain of CRX (O43186 whole entry): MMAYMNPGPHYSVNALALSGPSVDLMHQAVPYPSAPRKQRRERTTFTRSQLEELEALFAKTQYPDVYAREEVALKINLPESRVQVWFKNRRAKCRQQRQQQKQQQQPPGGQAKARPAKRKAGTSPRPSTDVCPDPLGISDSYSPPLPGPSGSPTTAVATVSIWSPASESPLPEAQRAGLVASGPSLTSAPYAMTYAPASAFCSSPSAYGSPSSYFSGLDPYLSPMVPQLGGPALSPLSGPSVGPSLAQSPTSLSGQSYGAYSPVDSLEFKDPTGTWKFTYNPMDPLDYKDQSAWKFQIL
Outline: as §1

ETV1 = ETV1 (Homo sapiens, UniProt P50549 1-477); conditions: protein: recombinant; tags: N-terminal GST; dsDNA, one strand shown
Chain of ETV1 (P50549 whole entry): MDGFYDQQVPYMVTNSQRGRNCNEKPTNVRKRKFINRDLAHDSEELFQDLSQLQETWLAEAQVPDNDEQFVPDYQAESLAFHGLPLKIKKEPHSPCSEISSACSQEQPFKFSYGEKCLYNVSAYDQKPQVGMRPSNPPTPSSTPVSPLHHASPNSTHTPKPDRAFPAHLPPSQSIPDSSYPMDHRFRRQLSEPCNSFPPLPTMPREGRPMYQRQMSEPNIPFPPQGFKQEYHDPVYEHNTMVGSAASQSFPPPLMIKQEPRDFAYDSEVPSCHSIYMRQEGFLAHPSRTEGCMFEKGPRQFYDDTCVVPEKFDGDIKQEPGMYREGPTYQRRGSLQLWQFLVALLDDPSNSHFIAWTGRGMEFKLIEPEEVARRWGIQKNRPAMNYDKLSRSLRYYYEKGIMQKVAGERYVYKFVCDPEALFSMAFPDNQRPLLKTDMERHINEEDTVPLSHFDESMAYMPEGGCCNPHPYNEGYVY
Outline: as §1

GTTCTT
binding signal (FLI1): 1.19 fold enrichment (6-mer frequency, TF over GST control)
binding signal (ELK1): 1.22 fold enrichment (6-mer frequency, TF over GST control)
binding signal (GABPA): 1.09 fold enrichment (6-mer frequency, TF over GST control)
binding signal (ERG): 1.19 fold enrichment (6-mer frequency, TF over GST control)
binding signal (ELF1): 1.18 fold enrichment (6-mer frequency, TF over GST control)
binding signal (EHF): 1.08 fold enrichment (6-mer frequency, TF over GST control)
binding signal (SPI1): 1.09 fold enrichment (6-mer frequency, TF over GST control)
binding signal (SPIB): 1.17 fold enrichment (6-mer frequency, TF over GST control)
binding signal (ELK3): 1.35 fold enrichment (6-mer frequency, TF over GST control)
binding signal (FEV): 1.11 fold enrichment (6-mer frequency, TF over GST control)
binding signal (ETV5): 1.23 fold enrichment (6-mer frequency, TF over GST control)
binding signal (HSF1): 1.36 fold enrichment (6-mer frequency, TF over GST control)
binding signal (SPIC): 1.12 fold enrichment (6-mer frequency, TF over GST control)
binding signal (ELF4): 1.18 fold enrichment (6-mer frequency, TF over GST control)
binding signal (ELK4): 1.23 fold enrichment (6-mer frequency, TF over GST control)
binding signal (ETV2): 1.15 fold enrichment (6-mer frequency, TF over GST control)
binding signal (ELF3): 1.31 fold enrichment (6-mer frequency, TF over GST control)
binding signal (CRX): 1.12 fold enrichment (6-mer frequency, TF over GST control)
binding signal (ETV1): 1.21 fold enrichment (6-mer frequency, TF over GST control)
